Measured values published in PubChem BioAssay AID2094 (Broad Institute, 2009).
Screen size: about 300,000 compounds; about 1,200 (0.4%) were called active. Rule as the data show it: active = activity change below about -75% (passing the limit was not always enough); inconclusive = no clear call, values can overlap the other calls. Shown is part of a subset that was picked to be rich in actives.

experiment: Vibrio harveyi AI-2 quorum sensing modulators, primary screen, JMH597 strain, luminescence/OD600 ratio (AID 2094); details: Vibrio harveyi JMH597 AI-2 luminescence/OD600 ratio, 9 h; at 7.5 µM; active compounds read low; 0 = neutral-control median; strain lacks LuxN and CqsS sensors;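 also: luminescence divided by OD600 gain over 9 h not by final OD600 alone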

Activity change, active:
COC(=O)C1CCN(C(=O)c2ccc3oc(Cc4ccc(Cl)cc4)nc3c2)CC1 -86%, O=C(/C=C/c1ccc(F)cc1)NC(=S)NNC(=O)c1cccnc1 -112%, S=C(NCc1ccc(Cl)cc1)NC1CCCCC1 -86.1%, Cc1ccc(NS(=O)(=O)c2ccc3c(c2)NC(=O)CO3)cc1 -85.9%, Cc1ccc(Cc2nc(-c3cccc(C)c3)no2)cc1 -81.8%, COc1ccc(CCC(=O)c2ccc(OC)cc2)cc1 -82.8%, CCOc1ccc(/C=N/NC(N)=S)cc1 -94.8%, CCOC(=O)c1nn(-c2cccc(C)c2)cc1C(=O)c1ccccc1 -88.4%

Activity change, inactive:
O=C(CC1SCCNC1=O)Nc1ccc(Cl)cc1 (stereo not drawn) -15%, CCc1cccc(NC(=O)CCCN2C(=O)C(c3ccccc3)Oc3cccnc32)c1 (stereo not drawn) 34.6%, COc1ccc(S(=O)(=O)NC(C)C(=O)Nc2cccc([N+](=O)[O-])c2)cc1 (stereo not drawn) 16.9%, N#CCSc1nc(-c2ccccc2)nc2ccc(F)cc12 12.5%, O=C(Nc1cccnc1)c1cccc(S(=O)(=O)N2CCCC2)c1 6.26%, Cc1nn(CC(=O)Nc2ccc3c(c2)nc(CN2CCCCC2)n3C)c(=O)c2ccccc12 18.4%, O=C(/C=C/c1ccc(Cl)c([N+](=O)[O-])c1)c1ccc(O)cc1 -37.5%, CC1CCN(C(=O)Cn2nnnc2CN2CCOCC2)CC1 8%, COc1ccc(CN2CCn3ncc(C(=O)Nc4ccc(Cl)cc4Cl)c3C2=O)cc1 23.8%, CCN(CC)CCn1c2c(c(SCC(=O)Nc3ccc(C(C)C)cc3)nc1=O)CCC2 5.82%, COC(=O)c1ccc(NC(=O)CSc2nnc(C3CC3)n2C)cc1 40.9%, Cc1ccc(N2CCN(S(=O)(=O)N(C)C)CC2)cc1Cl 10.7%, CCOc1ccc(/C=N/OCC(=O)NCc2cccs2)cc1 5.49%, CCOC(=O)c1cc(C(C)C)sc1NC(=O)COC(=O)c1nccnc1N 29.5%, CCOC(=O)c1cn(Cc2cccc(C)c2)nn1 13.8%, CSCCC(NC(=O)COc1ccccc1)C(=O)OCC(=O)c1cc2ccccc2o1 (stereo not drawn) 8.03%, Cc1cc(C)c2nc(-c3cccnc3)cc(C(=O)Nc3ccc(S(=O)(=O)Nc4onc(C)c4C)cc3)c2c1 39.3%, O=C(NCc1cccs1)C1CCN(S(=O)(=O)c2ccc(Cl)cc2)CC1 14.4%, Cn1nnnc1SCC(=O)Nc1nc2ccccc2s1 32.4%, O=C(Cc1ccc2c(c1)CCCC2)Nc1ccccc1Cl -3.68%, CCOC(=O)N1CCN(S(=O)(=O)c2ccc(Br)cc2)CC1 14.3%, COc1cc(NC(=O)c2ccccc2NS(=O)(=O)c2ccc(Cl)s2)cc(OC)c1 26.9%, CC1COc2ccccc2N1C(=O)c1ccc(F)cc1 (stereo not drawn) 25.4%, CO/N=C/CC(=O)c1ccc(OC)cc1 8.95%, CCCCCCC(O)(CCN1CCCCC1)c1ccccc1 (stereo not drawn) 20%, CC12CCC(=O)N1C(C(=O)NCCN1C(=O)S/C(=C\c3ccccc3F)C1=O)CS2 (stereo not drawn) 17%, CC(C)(C)OC(=O)CNC(=O)c1[nH]cnc1C(=O)N[C@@H](Cc1ccccc1)C(=O)OCc1ccccc1 20.9%, Cc1cc(C)nc(N/N=C/c2ccncc2)n1 10.7%, COc1cccc(NC(=O)c2ccc(S(=O)(=O)N(C)C)cc2)c1 14.9%, O=C(Nc1ccccc1F)c1ccc2c(c1)OCO2 -3.7%
